NPSR antagonist = blocks cAMP signaling of the human neuropeptide S receptor | Q6W5P4 | CHO-NPSR cells, cAMP TR-FRET, antagonist mode | Potency, µM (doses to about 38.3 µM), without a hit: top-dose activity change, negative = inhibition, hits mostly inhibitors | 220,000 tested, 1% active | AID 1461; note: nearly all actives have a fitted effect of over 50% in size
B2AR arrestin = agonists driving beta-arrestin recruitment to human beta2-adrenergic receptor | beta-arrestin recruitment to beta2AR, cell-based reporter | Potency, µM (doses to about 46.1 µM), for inactives: at the highest dose activation, most hits filed as activators | 330,000 tested, 0.02% active | AID 492947;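 note: 0% = DMSO controls and full agonism = EC100 isoproterenol or metaproterenol; nearly all actives have a fitted effect of over 65% in size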
RORg inh = blocks mouse ROR gamma transcriptional activity; 310,000 tested, 5.4% active; Potency, µM (doses to about 53.6 µM), without a hit: top-dose activity change, negative = inhibition, hits mostly inhibitors; P51450; AID 2551; Drosophila S2 Gal4-RORgamma UAS-luciferase reporter, 20 h; note: nearly all actives have a fitted effect of over 60% in size
Target sequence (P51450 whole entry, looked up, the tested form may be a part): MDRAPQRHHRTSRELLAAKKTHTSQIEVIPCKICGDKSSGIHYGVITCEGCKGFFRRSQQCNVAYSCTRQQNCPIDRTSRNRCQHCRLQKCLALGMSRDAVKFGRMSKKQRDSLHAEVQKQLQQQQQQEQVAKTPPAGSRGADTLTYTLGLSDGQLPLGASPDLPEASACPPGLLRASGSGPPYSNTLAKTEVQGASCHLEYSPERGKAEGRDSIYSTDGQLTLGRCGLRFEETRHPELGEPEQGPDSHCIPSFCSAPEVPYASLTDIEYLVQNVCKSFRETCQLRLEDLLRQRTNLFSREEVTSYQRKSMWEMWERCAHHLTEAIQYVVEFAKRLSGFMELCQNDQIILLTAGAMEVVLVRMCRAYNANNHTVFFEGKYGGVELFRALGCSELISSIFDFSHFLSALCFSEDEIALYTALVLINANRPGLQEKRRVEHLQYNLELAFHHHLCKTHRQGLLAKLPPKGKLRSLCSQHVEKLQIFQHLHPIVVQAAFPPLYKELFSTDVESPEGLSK
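ROR gamma transcriptional activity was tracked as Gal4-UAS luciferase output in stably transfected Drosophila Schneider cells, with compound added 1 hr before 700 uM copper sulfate induction and a 20 hr ambient-temperature incubation.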
Gal4-VP16 FLuc = inhibits Gal4-VP16 luciferase reporter, ROR gamma counter-screen. Drosophila S2 Gal4-VP16 UAS-luciferase, luminescence, 20 h. Potency, µM (series often up to 53.6 µM), for inactives: top-dose activity, negative = inhibition, hits mostly inhibitors. 310,000 tested, 3.5% active;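 note: Gal4-VP16 expression switched on by copper sulfate through the metallothionein promoter; nearly all actives have a fitted effect of over 50% in size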
An asterisk follows results filed as active; ? = inconclusive; . = no result given; [ ] = remark or other dose. Only some compounds are listed: those with a hit (about 5.7% of all), similar ones and a draw of the others. Calls come from the whole dose curve; as a rule, active = well fitted curve in the direction sought with a large enough effect; inconclusive = small, poorly fitted or top-dose-only effect, or another doubt; inactive = no such curve, though single readings can be large; an effect the other way counts as inactive or inconclusive. Unless noted, % is set by controls: 0 for no effect and ±100 for the full control effect; potency is the fitted concentration of half-maximal effect.

SMILES	NPSR antagonist	B2AR arrestin	RORg inh	Gal4-VP16 FLuc
CCN(C(=O)CSc1nc2n[nH]c(C)c2c(=N)n1-c1ccc(Cl)c(C)c1)c1cccc(C)c1	.	-0.7%	12.6µM*	?
CC1CCN(c2nc(CN3CCCCC3)nc3scc(-c4ccccc4)c23)CC1	-44.7%	0.4%	10µM*	22.4µM*
COc1ccc(C(=O)NC(=S)Nc2nnn(C)n2)cc1	18.8%	-0.1%	5.62µM*	-26.2%
CCOc1ccc(C(=O)NC(=S)Nc2cccnc2)cc1[N+](=O)[O-]	0.1%	0.1%	14.1µM*	-7.0%
CCNc1nc(NCC)nc(N/N=C/c2ccc(Br)cc2)n1	-14.3%	0.3%	17.8µM*	-16.3%
S=c1[nH]nc(-c2ccc(Cl)cc2)n1-c1ccc2c(c1)OCCO2	-19.5%	0.0%	3.16µM*	7.08µM*
COCCN1C(=O)/C(=C/c2cc3c(cc2Br)OCO3)NC1=S	6.7%	-1.0%	11.2µM*	?
COc1cccc([C@@H]2Oc3ccc(OC)cc3C(=O)[C@H]2OC(=O)Nc2ccc(OC(F)F)cc2)c1	.	.	1.4%	-6.1%
NNC(=O)c1cc(-c2ccc(O)cc2)nc2ccc(Br)cc12	19.7%	-0.5%	12.6µM*	?
Cc1ccc(NC(=S)NCc2cccs2)cc1	-17.3%[46.1 µM]	0.3%	11.2µM*	?
COc1ccc(S(=O)(=O)N2CCSC2c2ccc(N)cc2)cc1 (stereo unspecified)	-26.9%[46.1 µM]	0.1%	6.7%	-3.3%
Cc1ccc(S(=O)(=O)N(C)C)cc1NC(=S)N1CCc2ccccc21	-8.7%	-0.1%	10µM*	-0.4%
CC(NC(=O)C1=CC=CN2CCS(=O)(=O)N=C12)c1ccc(Cl)cc1Cl (stereo unspecified)	.	-0.1%	.	.
CN(C)/C=N/C(=S)Nc1cc(Cl)cc(Cl)c1	-32.0%	-0.3%	19.7%	-0.6%[10 µM]
COc1ccc(/C=N/NC(=O)CCn2cnc3ccccc32)cc1	-17.6%	-0.8%	12.6µM*	?
CCNC(=S)N1CCN(CCN2C(=O)c3cccc4cccc(c34)C2=O)CC1	-41.3%	-0.1%	13.4%	-2.3%
C=CCSc1cc(C)nc2c(-c3ccccc3)cnn12	14.0%[7.67 µM]	1.0%	10µM*	?
CC1(C(=O)Nc2nccs2)Cc2ccccc2C(=O)O1 (stereo unspecified)	-3.6%[46.1 µM]	0.5%	-24.8%	8.3%
CCc1nc(SCc2ccc(Br)cc2)n[nH]1	.	-1.0%	13.9%	?
Cc1cc(/C=N/n2cnnc2)c(C)n1-c1ccc(Cl)cc1	7.0%	-0.6%	23.4%	-13.6%
CC(C)C[C@@H](CC(=O)N[C@H](CC(=O)N[C@@H]1CCCC[C@H]1C(=O)N[C@H](CC(=O)N[C@@H](CCC(=O)O)CC(=O)O)Cc1c[nH]c2ccccc12)C(C)C)NC(=O)[C@@H]1CCCC[C@H]1N	.	.	-7.0%	-1.9%
CCN(C(=O)CN1C(=S)NC(C)(C)CC1C)c1ccc(C)c(C)c1 (stereo unspecified)	-33.1%	-0.7%	7.08µM*	?
NS(=O)(=O)c1ccc(N2CCOCC2)c(C(=O)NCCCSc2ccccc2)c1	.	0.2%	.	.
O=C(NC1CCS(=O)(=O)C1)c1cccc(Cl)c1 (stereo unspecified)	.	-0.1%	.	.
O=C(c1cc(C(F)(F)F)cc(C(F)(F)F)c1)N1CCC2(CC1)CCN(c1ccccc1)CC2	.	.	-0.8%	0.5%
SMILES	NPSR antagonist	B2AR arrestin	RORg inh	Gal4-VP16 FLuc
O=C(CSc1nc(CCC2CCCC2)nc2ccccc12)NCc1ccc2c(c1)OCO2	-47.7%	-0.7%	15.8µM*	?
CCCCCCCCCCCCCC[C@@H](O)[C@@H](O)[C@@H](N)CO	.	.	-1.3%	-13.8%
C/C(=N\NC(=S)NCc1ccccc1)c1ccc(C)o1	-30.7%	?	2.24µM*	7.08µM*
c1ccc2c(c1)Cc1cc3cc4c(cc3nc1-2)OCO4	.	.	2.24µM*	2.24µM*
CCCCCCCCCCCCCCCC(=O)C(F)(F)F	.	.	-1.4%	-4.5%
CSc1cccc(NC(=O)Nc2ccccc2C(N)=O)c1	19.4%	3.0%	30.3%	25.6%
Cc1ccc(C(=O)NNC(=S)Nc2cccc3ccccc23)s1	-19.5%[46.1 µM]	-0.2%	0.794µM*	-14.3%
CC1CC2C3CCC4=CC(=O)C=C[C@]4(C)[C@@]3(Cl)C(O)C[C@]2(C)C1(OC(=O)c1ccco1)C(=O)CCl (stereo partly specified)	.	.	15.8µM*	2.4%
Nc1ccc(C(=O)N/N=C/c2cn(Cc3cccc(F)c3)c3ccccc23)cc1	.	0.4%	?	?
Cc1ccc(C)c(NC(=S)NC2CC3CCCC(C2)N3CC(C)C)c1 (stereo unspecified)	12.7%[46.1 µM]	-0.1%	14.1µM*	?
CCCC1Cc2c(sc(NC(=S)NC(=O)c3ccccc3)c2C#N)CO1 (stereo unspecified)	9.0%	-0.5%	4.47µM*	?
CC1=C(C)C(c2ccccc2)NC(=S)N1 (stereo unspecified)	13.4%	0.7%	5.01µM*	-93.3%
COC(C(=O)C(O)C(C)O)C1Cc2cc3cc(OC4CC(OC5CC(O)C(O)C(C)O5)C(O)C(C)O4)c(C)c(O)c3c(O)c2C(=O)C1OC1CC(OC2CC(OC3CC(C)(O)C(O)C(C)O3)C(O)C(C)O2)C(O)C(C)O1 (stereo unspecified)	.	.	0.708µM*	0.794µM*
Cc1nc(Nc2nc3ccccc3o2)nc2c1CCC2	5.0%[46.1 µM]	0.1%	2.82µM*	6.31µM*
C/C(CC(=O)NCc1ccc(F)cc1)=N\NC(N)=S	10.8%	-1.0%	12.6µM*	-25.0%
COc1ccc(C(=O)/C=C/C(=O)N(CC(=O)NC2CCCCC2)Cc2cccs2)c(O)c1	?	-0.5%	7.94µM*	5.01µM*
Cc1ccc(C(C#N)c2ccc3c(C(F)(F)F)cc(C(F)(F)F)nc3n2)cc1 (stereo unspecified)	-11.6%[46.1 µM]	0.1%	20.9%	-26.0%
CCOC(=O)[C@@H](N)CS	.	.	3.4%[10 µM]	-4.0%
COc1ccc(-c2cc(C(=O)NNC(=S)NC(=O)c3c(-c4ccccc4)noc3C)[nH]n2)cc1	-25.5%	-0.1%	?	-22.7%
CCOC(=O)CNC(=S)n1cnc(N)n1	10.9%	-0.1%	7.94µM*	-15.1%
Cc1ccccc1-c1cncnc1NCc1ccccc1	.	.	-22.5%	2.3%
COc1cccc(N2CCN(C(=O)CCn3c(=S)[nH]c4cc5c(cc4c3=O)OCO5)CC2)c1	0.6%[46.1 µM]	0.0%	-12.8%	6.6%
CC(/C=C/c1ccc2c(c1)OCO2)=N\NC(=O)C(O)c1ccccc1 (stereo unspecified)	22.6%	-0.3%	16.2%	19.7%
CC1=C(C)CC2C(C1)C(=O)c1ccc(Br)cc1S2(=O)=O (stereo unspecified)	.	0.0%	.	.
Cc1ccc(-c2cc(-c3ccccc3Cl)c(C#N)c(N)n2)o1	-23.0%[46.1 µM]	0.1%	?	-4.9%
SMILES	NPSR antagonist	B2AR arrestin	RORg inh	Gal4-VP16 FLuc
CCOc1ccc2nc(NC(=O)c3ccccn3)sc2c1	?	-0.3%	0.708µM*	2.82µM*
CCNc1ncc2nc(-c3ccc(Cl)cc3)c(=O)n(Cc3ccc(F)cc3)c2n1	.	.	-8.7%	4.3%
COc1ccc2[nH]cc(CCNc3ccnc(-c4ccc(C(=O)N(C)C)cc4)n3)c2c1	.	.	9.5%	0.3%
C/C(=N\NC(=O)c1ccncc1)c1cc2ccccc2o1	8.7%	0.0%	?	-1.0%
C[C@H](CO)N1C[C@H](C)[C@@H](CN(C)C(=O)Nc2ccc3c(c2)OCO3)Oc2ccc(NC(=O)Cn3cnnn3)cc2C1=O	.	-0.1%	.	.
Cc1nn(C)c(C(=O)NNC(=S)NCc2ccco2)c1Cl	8.6%	0.4%	8.3%	-8.8%
O=C1c2oc3ccc(Cl)cc3c(=O)c2C(c2ccccn2)N1CCCN1CCOCC1 (stereo unspecified)	-10.1%[46.1 µM]	-0.1%	22.4µM*	?
CNC(=O)N(O)C1N(/N=C/c2ccc(C)cc2)C(=S)SC1(C)C (stereo unspecified)	.	0.3%	4.8%	6.4%
CCCc1cc(=O)[nH]c(SC(C)C(=O)N2c3ccccc3CC2C)n1 (stereo unspecified)	.	0.0%	.	.
